We go through 15 compounds from PubChem BioAssay (NCATS).

SMILES strings stand for the structures. Where “and” joins values, the source holds several entries; their conditions need not be identical. Equal values may be shown once. Values without a mark were called inactive. Results filed as inconclusive are left out. Calls of active or inactive are those of the source. Unless noted, the call rests on the fitted dose curve; in most records, active means well fitted curve in the direction sought with a large enough effect; inconclusive means small, poorly fitted or top-dose-only effect, or another doubt; inactive means no such curve, though single readings can be large; an effect the other way counts as inactive or inconclusive.

Assay [1] is described as follows: Stat Signaling Pathway (AID 446; active means well fitted curve in either direction with a large enough effect, not every such curve was filed as active;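 further: ME-180 cervical cancer cells given 40 pM IL-6 alongside compound; SIE-controlled beta-lactamase reporter measured as 460/530 nm FRET emission ratio; on the % scale 0 is the no-effect control and ±100 the full control effect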). Particulars: ME-180 (cervical carcinoma) SIE beta-lactamase reporter, IL-6 stimulated, 5 h; at 17.2 µM (top of the series) unless noted. The method in brief: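 Emission at 460 and 530 nm (excitation 405 nm) reports SIE-controlled beta-lactamase in ME-180 cells. Cells received compound with 40 pM IL-6 for 5 hrs at 37 C; data scaled between 300 pM IL-6 and 125 nM JAK-inhibitor controls.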

Assay [2] addresses Glucocorticoid receptor (Homo sapiens) (UniProt P04150). As to the kind of experiment: GR-GFP Redistribution (AID 450;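 active means compounds whose dose series gives a full or clear partial fitted curve of increased nuclear translocation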; further: potency means the concentration at half of the fitted maximal effect).
The target is the same in assay [3]. Briefly: GR-EFC Redistribution (AID 451; calls by dose curve; further: potency means the concentration at half of the fitted maximal effect). The conditions noted are these: CHO-K1 GR-EFC translocation, beta-gal luminescence, 2 h. The method in brief:
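CHO-K1 cells stably expressing nuclear-localized β-gal enzyme acceptor and GR fused C-terminally to the enzyme donor fragment; ligand-driven nuclear translocation restores β-gal by complementation. Compounds titrated up to 46 uM final, 2 h at 37 °C; luminescence read.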

Assay [4] has as its target Guanine nucleotide-binding protein G(i) subunit alpha-1 (Homo sapiens) (UniProt P63096). As to the kind of experiment: qHTS Assay for Inhibitors of RGS12 GoLoco Motif Activity (Green Fluorophore) (AID 879).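 Further: 0% = labeled peptide with Gαi1 and full inhibition = labeled peptide alone without protein; negative values mean loss of peptide binding seen as reduced polarization.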 The method in brief: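 A drop in FITC polarization marked displacement of the FITC-tagged RGS12 GoLoco peptide (10 nM) from Gαi1 (50 nM). Compounds were incubated 10 min at room temperature in Tris pH 7.5 buffer containing 150 mM NaCl, 0.1 mM GDP and 0.05% NP40; unlabeled peptide titration served as control.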
A general note: Quantitative high-throughput screening tests each substance at several concentrations.

Assay [5] addresses Muscarinic acetylcholine receptor M1 (Rattus norvegicus) (UniProt P08482). As to the kind of experiment: qHTS Assay for Antagonists of Acetylcholine Muscarinic M1 Receptor: Kinetic Measurement of Intracellular Calcium Response (AID 943). Further: potency means the concentration at half of the fitted maximal effect; nearly all actives have a fitted effect of over 75% in size. The method in brief: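 Antagonism measured as reduction of carbachol-evoked (EC80, 100 nM final) calcium flux in rat M1-CHO cells after 10 min compound exposure. Fluo-4 signal read kinetically; ratio of maximal to basal fluorescence.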

The target is the same in assay [6]. Briefly: qHTS Assay for Antagonists of Acetylcholine Muscarinic M1 Receptor: Measurement of IP-One Response (AID 944). Further: potency means the concentration at half of the fitted maximal effect; nearly all actives have a fitted effect of over 75% in size. The method in brief: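 IP1 accumulation measured via TR-FRET between d2-IP1 and Eu-cryptate anti-IP1 antibody after carbachol (200 nM, EC80) stimulation for 30 min; rat M1-transfected CHO cells received compound 10 min before agonist.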
Assay [7] concerns the target Pyruvate kinase (Leishmania mexicana) (UniProt Q27686). Briefly: qHTS Validation Assay for Inhibitors of Leishmania Mexicana Pyruvate Kinase (AID 945).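 Further: 0% = DMSO only neutral control wells.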 The method in brief: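 Read-out: luminescence from PKLight stop/detection reagent, data normalized to DMSO. Reaction: 0.2 nM E451W LmPYK, 0.5 mM PEP, 0.1 mM ADP, pH 7.2, 1 h room temperature.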
Assay [8] concerns the target Pyruvate kinase PKM (Homo sapiens) (UniProt P14618). Briefly: qHTS Assay for Activators of Human Muscle Pyruvate Kinase (AID 954; active means well fitted curve in the direction sought with a large enough effect, not every such curve was filed as active;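 further: 0% = uninhibited enzyme and -100% = no enzyme or full thiadiazolimine inhibition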). The method in brief: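 PKM2, human, >95% pure, 0.1 nM; PEP 0.5 mM (Km), ADP 0.1 mM; 50 mM imidazole pH 7.2, 50 mM KCl, 0.01% Tween 20, 0.05% BSA; 1 h RT; luciferase luminescence readout.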
For assay [9], the target named is Alpha-galactosidase A (Homo sapiens) (UniProt P06280). Briefly: Counterscreen for Glucocerebrosidase Inhibitors: qHTS Assay for Human alpha-Galactosidase at pH 4.5 (AID 992). Further: 0% is about no effect. The method in brief: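 Fluorogenic 4-MU alpha-D-galactoside (80 uM) hydrolysis, 2 nM enzyme, pH 4.5 citrate buffer + 0.005% Tween-20; 20 min RT; NaOH/glycine pH 10 stop; Ex365/Em440. Compounds titrated 0.7 nM–77 uM; Hill-equation AC50.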
Background: A counterscreen serves to expose hits that act by an unwanted route or on another target.

The target of assay [10] is alpha-glucosidase (Oryza sativa, rice) (UniProt Q653V4). Briefly: Counterscreen for Glucocerebrosidase Inhibitors: qHTS Assay for Rice alpha-Glucosidase at pH 5.0 (AID 997).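 Further: 0% = full activity with enzyme and -100% = basal without enzyme.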 The method in brief: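 Endpoint fluorogenic assay at pH 5.0: compounds (0.7 nM to 77 uM) titrated against 4 nM rice enzyme and 400 uM 4-MU-alpha-glucoside for 20 min at room temperature; NaOH/glycine stop, read ex 365/em 440 nm, Hill-fitted AC50.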

The target in assay [11] is Mitogen-activated protein kinase 10 (Mus musculus) (UniProt Q61831). As to the kind of experiment: JNK3 AlphaScreen Assay (AID 530; active means well fitted curve in either direction with a large enough effect, not every such curve was filed as active;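 further: kinase came from lysate of stimulated human HepG2 cells; signal reports phosphorylation of biotinylated GST-cJun 1-79 at Ser73 with 10 µM ATP; on the % scale 0 is the no-effect control and ±100 the full control effect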). The method in brief:
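Phosphorylation of biotinylated GST-cJun(1-79) at Ser73 is measured by AlphaScreen proximity luminescence. Enzyme is JNK3 in HepG2 lysates activated with interleukin-1beta and tumor necrosis factor alpha; ATP is 10 uM final.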

In assay [12] the target is 3',5'-cyclic-AMP phosphodiesterase 4B (Homo sapiens) (UniProt Q07343). As to the kind of experiment: qHTS Assay for Inhibitors of PDE-IV (AID 607; active means well fitted activation curve with a large enough effect in the main read-out, with a control signal flat, not every such curve was filed as active; further: % of control where 0% means no effect). The method in brief:
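The readout is membrane depolarisation from a cAMP-sensing CNG channel, detected with a potential dye at ex 535/em 590. Cells were HEK293-derived (endogenous PDE-IV) at 1000 cells/well, titrated up to 22.9 uM final.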

Assay [13] can be described thus: qHTS Assay for Identification of Small Molecule Antagonists for Thrombopoietin (TPO) Signaling Pathway (AID 918). Further: potency means the concentration at half of the fitted maximal effect; nearly all actives have a fitted effect of over 60% in size. Particulars: TPO-dependent cell signaling reporter, antagonist mode. The method in brief:
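Inhibition read as reduced luciferase luminescence after 24 h at 37 C in IL-3-deprived Ba/F3 cells carrying human TPO receptor and GPIIb-promoter reporter, stimulated with 26 pM TPO (final, its EC50) alongside compound.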

For assay [14], the target named is Cytochrome P450 2C9 (Homo sapiens) (UniProt P11712). Briefly: qHTS Assay for Inhibitors and Substrates of Cytochrome P450 2C9 (AID 883). Further: potency means the concentration at half of the fitted maximal effect; nearly all actives have a fitted effect of over 60% in size. The method in brief:
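CYP2C9 deoxyluciferin hydroxylation, 37C, 60 min with NADPH regeneration; 10nM enzyme, 100uM Luciferin-H (KM). Glo detection reagent stopped reaction; luminescence normalized to sulphaphenazole (57uM) full inhibition.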

The target in assay [15] is Cytochrome P450 3A4 (Homo sapiens) (UniProt P08684). As to the kind of experiment: qHTS Assay for Inhibitors and Substrates of Cytochrome P450 3A4 (AID 884). Further: potency means the concentration at half of the fitted maximal effect; nearly all actives have a fitted effect of over 50% in size. The method in brief: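 Luminescent readout of luciferin produced by CYP3A4 (20 nM) dealkylation of Luciferin-PPXE, 25 uM (its KM). NADPH-driven reaction ran 60 min at RT after 10 min compound preincubation; data scaled to 57 uM ketoconazole as 100% inhibition.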

For assay [16] the target is unchanged. As to the kind of experiment: qHTS Assay for Activators of Cytochrome P450 3A4 (AID 885). Further: nearly all actives have a fitted effect of over 65% in size. The method in brief:
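Activators are scored by enhanced luminescence from CYP3A4 conversion of luciferin-PPXE (25uM, equal to KM) to luciferin, after 60 min at RT with an NADPH-regenerating system.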

Assay [17] has as its target Cytochrome P450 2D6 (Homo sapiens) (UniProt P10635). As to the kind of experiment: qHTS Assay for Inhibitors and Substrates of Cytochrome P450 2D6 (AID 891). Further: potency means the concentration at half of the fitted maximal effect; nearly all actives have a fitted effect of over 60% in size. The method in brief: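 Luminescent read-out of luciferin formed by 5 nM human CYP2D6 demethylating 30 uM Luciferin-ME EGE (Km level) over 60 min at room temperature after NADPH regeneration addition. Data normalized to full inhibition by 1.43 uM quinidine.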

Assay [18] has as its target Cytochrome P450 2C19 (Homo sapiens) (UniProt P33261). As to the kind of experiment: qHTS Assay for Inhibitors and Substrates of Cytochrome P450 2C19 (AID 899). Further: potency means the concentration at half of the fitted maximal effect; nearly all actives have a fitted effect of over 60% in size. The method in brief:
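In 50mM KPO4, the reaction held 5nM enzyme and KM-level (10uM) Luciferin-H EGE; it ran 60 min at 37C after NADPH regeneration and a 10 min compound preincubation. Luminescence values were scaled to 57uM ketoconazole as complete inhibition.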

Assay [19] deals with DNA dC->dU-editing enzyme APOBEC-3G (Homo sapiens) (UniProt Q9HC16). As to the kind of experiment: qHTS for inhibitors of Vif-A3G interactions: Validation (AID 588379). Further: 0% is about no effect. The method in brief: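 Yellow fluorescence (Ex 488, Em 500-530) of Vif-coexpressing HeLa A3G-eYFP cells, scanned by Acumen cytometer, reports blocked A3G degradation. Cells plated at 700/well overnight at 37 deg C before compound addition, then a further overnight compound incubation at 37 deg C.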

Glucocorticoid receptor (Homo sapiens), sequence (P04150 whole entry, looked up): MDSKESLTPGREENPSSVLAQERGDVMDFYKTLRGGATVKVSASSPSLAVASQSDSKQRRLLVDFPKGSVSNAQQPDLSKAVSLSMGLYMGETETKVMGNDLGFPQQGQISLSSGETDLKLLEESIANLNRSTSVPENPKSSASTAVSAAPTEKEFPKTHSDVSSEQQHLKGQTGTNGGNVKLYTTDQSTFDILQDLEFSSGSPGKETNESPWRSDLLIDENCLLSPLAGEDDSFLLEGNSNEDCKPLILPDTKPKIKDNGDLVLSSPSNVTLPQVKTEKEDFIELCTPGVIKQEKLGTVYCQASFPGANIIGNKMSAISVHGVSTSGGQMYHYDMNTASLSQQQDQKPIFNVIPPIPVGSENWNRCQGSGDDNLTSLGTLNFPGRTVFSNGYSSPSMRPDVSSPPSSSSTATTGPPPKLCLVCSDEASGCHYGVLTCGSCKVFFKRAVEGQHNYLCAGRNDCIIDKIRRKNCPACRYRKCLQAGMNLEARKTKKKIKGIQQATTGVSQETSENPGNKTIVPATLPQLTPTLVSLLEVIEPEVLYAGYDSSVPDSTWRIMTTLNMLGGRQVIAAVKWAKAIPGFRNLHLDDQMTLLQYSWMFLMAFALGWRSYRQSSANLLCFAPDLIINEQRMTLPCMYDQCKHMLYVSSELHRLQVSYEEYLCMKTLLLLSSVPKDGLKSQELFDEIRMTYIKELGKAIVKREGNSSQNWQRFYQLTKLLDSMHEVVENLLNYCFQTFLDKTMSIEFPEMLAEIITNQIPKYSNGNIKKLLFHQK
3',5'-cyclic-AMP phosphodiesterase 4B (Homo sapiens), sequence (Q07343 whole entry, looked up): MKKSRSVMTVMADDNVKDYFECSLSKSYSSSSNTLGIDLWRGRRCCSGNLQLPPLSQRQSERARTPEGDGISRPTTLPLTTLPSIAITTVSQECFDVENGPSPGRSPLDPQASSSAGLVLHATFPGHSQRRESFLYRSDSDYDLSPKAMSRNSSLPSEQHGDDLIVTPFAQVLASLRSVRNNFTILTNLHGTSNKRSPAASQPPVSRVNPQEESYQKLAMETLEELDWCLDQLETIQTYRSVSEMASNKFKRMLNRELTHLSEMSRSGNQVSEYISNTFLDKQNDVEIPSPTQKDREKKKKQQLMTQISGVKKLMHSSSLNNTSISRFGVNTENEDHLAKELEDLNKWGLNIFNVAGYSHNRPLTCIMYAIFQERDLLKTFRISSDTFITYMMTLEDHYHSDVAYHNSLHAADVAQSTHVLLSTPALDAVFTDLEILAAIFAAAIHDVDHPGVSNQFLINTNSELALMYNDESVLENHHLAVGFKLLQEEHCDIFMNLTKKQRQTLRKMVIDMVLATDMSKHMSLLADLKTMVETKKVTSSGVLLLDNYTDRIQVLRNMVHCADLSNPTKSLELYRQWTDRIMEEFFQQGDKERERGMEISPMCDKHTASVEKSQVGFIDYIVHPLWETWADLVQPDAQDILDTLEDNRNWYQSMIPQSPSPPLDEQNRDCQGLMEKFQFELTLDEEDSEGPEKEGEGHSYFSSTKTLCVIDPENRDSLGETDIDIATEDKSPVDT
Muscarinic acetylcholine receptor M1 (Rattus norvegicus), sequence (P08482 whole entry, looked up): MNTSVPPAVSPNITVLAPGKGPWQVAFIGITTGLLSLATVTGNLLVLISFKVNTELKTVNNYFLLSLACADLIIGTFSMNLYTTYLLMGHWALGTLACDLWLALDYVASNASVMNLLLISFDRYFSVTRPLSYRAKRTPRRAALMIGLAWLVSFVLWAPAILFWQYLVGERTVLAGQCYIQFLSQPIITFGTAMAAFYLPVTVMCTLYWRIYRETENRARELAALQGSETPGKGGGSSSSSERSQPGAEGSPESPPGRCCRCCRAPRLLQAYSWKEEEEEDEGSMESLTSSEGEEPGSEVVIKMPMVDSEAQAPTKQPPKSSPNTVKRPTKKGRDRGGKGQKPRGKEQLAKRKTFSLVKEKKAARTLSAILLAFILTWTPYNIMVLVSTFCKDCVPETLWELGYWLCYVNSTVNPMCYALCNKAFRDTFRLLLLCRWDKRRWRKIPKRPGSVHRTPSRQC
Cytochrome P450 3A4 (Homo sapiens), sequence (P08684 whole entry, looked up): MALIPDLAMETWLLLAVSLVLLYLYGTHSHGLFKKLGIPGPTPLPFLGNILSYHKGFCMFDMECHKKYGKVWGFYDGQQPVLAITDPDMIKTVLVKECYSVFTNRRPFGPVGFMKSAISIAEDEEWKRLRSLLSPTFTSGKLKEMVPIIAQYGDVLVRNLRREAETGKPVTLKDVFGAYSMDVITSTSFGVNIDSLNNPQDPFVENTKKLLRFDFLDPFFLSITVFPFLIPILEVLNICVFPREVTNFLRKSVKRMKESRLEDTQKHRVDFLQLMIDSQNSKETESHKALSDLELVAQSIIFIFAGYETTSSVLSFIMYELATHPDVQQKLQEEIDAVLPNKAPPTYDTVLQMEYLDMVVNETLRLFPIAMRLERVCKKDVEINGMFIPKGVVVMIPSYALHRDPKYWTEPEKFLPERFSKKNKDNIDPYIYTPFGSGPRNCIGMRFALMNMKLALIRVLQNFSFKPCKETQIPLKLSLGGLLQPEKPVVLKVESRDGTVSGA
Guanine nucleotide-binding protein G(i) subunit alpha-1 (Homo sapiens), sequence (P63096 whole entry, looked up): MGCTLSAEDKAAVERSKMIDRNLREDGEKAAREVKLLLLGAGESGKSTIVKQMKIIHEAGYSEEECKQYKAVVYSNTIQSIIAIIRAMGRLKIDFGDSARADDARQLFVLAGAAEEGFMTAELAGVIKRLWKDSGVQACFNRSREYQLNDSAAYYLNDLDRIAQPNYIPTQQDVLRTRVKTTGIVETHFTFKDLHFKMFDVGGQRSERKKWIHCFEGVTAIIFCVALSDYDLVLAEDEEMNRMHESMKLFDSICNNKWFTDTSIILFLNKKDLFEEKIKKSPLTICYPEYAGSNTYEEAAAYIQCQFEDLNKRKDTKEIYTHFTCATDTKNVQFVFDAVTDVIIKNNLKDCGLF
Pyruvate kinase (Leishmania mexicana), sequence (Q27686 2-499 E452W): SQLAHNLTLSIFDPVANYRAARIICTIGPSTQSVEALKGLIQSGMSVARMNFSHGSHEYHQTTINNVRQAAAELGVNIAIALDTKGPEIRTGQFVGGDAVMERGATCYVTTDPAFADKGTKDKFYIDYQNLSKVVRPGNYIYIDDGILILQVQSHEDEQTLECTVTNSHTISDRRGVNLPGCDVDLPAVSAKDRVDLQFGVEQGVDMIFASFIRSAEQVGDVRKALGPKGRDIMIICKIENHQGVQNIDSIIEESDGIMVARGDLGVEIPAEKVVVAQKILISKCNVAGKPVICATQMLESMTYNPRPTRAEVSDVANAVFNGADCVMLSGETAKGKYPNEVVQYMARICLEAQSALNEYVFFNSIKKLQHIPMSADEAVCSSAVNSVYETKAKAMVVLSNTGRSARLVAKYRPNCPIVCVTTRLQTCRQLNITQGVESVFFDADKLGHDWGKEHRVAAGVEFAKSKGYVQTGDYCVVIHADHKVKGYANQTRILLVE
Alpha-galactosidase A (Homo sapiens), sequence (P06280 whole entry, looked up): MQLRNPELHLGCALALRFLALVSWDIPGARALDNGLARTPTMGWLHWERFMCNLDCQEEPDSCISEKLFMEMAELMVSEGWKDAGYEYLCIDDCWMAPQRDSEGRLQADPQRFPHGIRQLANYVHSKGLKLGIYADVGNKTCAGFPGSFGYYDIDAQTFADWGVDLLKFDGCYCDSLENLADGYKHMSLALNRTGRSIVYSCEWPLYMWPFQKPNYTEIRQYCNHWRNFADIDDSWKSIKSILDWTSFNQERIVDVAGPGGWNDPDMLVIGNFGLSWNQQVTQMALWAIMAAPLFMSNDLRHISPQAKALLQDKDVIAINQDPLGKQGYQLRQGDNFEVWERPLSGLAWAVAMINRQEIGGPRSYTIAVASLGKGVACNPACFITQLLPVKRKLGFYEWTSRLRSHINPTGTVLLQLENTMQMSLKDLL
Pyruvate kinase PKM (Homo sapiens), sequence (P14618 whole entry, looked up): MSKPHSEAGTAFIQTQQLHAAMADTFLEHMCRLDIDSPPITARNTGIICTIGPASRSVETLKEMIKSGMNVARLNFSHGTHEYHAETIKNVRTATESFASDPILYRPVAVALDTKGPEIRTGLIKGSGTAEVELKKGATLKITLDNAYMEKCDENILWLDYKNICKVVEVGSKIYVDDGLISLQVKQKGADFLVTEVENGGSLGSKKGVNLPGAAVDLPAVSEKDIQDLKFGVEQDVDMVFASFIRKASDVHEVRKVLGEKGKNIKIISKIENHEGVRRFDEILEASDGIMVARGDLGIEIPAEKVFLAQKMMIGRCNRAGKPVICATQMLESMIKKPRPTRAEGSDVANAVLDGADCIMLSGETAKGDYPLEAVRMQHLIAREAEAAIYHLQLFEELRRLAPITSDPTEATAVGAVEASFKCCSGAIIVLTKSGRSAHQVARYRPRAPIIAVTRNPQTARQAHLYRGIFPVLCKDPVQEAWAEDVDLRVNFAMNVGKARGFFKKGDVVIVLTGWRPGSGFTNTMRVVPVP
Cytochrome P450 2D6 (Homo sapiens), sequence (P10635 whole entry, looked up): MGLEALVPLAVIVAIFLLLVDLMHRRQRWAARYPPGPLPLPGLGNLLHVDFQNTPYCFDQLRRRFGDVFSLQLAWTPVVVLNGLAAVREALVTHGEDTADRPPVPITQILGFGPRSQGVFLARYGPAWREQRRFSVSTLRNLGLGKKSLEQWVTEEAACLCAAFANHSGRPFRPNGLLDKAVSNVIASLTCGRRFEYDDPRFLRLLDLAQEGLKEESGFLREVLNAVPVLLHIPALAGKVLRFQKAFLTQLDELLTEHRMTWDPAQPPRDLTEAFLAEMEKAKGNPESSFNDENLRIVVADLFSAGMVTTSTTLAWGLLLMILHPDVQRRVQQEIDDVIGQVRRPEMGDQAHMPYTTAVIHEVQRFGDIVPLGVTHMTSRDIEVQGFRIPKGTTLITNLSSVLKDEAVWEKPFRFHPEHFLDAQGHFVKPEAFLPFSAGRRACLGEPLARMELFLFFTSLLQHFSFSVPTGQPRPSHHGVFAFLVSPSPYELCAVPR

Take `COC(=O)C1=C(C)NC(C)=C(C(=O)OCCN(C)Cc2ccccc2)[C@@H]1c1cccc([N+](=O)[O-])c1`: the activity, negative = inhibition in [1] was -11.8% [at 38 µM]. The Potency in assay [2] was more than 46 µM; in [3], more than 46 µM; in [5] it was 3.16 µM (active); in assay [6], 17.8 µM (active). Besides, the result in [4], in [8], in assay [9] and in [10] was inactive. Moreover, the Potency entry in assay [7] is “inactive”.
As for `CC1(C)CC(=O)C2=C(C1)Oc1nc3ccccc3cc1C2C(C#N)C#N` (centres undefined), in [1], the activity, negative = inhibition was -93% (active). In [2], the Potency was more than 20.6 µM.
The corresponding values for `N#Cc1ccc(-c2ccc(OCC(O)Cn3nnc4ccccc43)cc2)cc1` (centres undefined) are -29.1% and more than 20.6 µM.
The corresponding values for `N#CC1=C(SCC(=O)c2ccccc2)NC2=C(C(=O)CCC2)C1c1ccco1` (centres undefined) are -23.9% and more than 20.6 µM.
The corresponding values for `CCCCc1ccc(NC(=O)CSC2=C(C#N)C(c3ccco3)C3=C(CCCC3=O)N2)cc1` (centres undefined) are -23.6% and more than 20.6 µM.
In the case of `COc1ccc(CNc2oc(COc3ccc(Cl)cc3)nc2C#N)cc1`, the activity, negative = inhibition in [1] was -26.7%. For the same compound, the Potency in [2] was more than 20.6 µM.
With `CCN(CC)c1ccc(-c2nn3c(-c4cccnc4)nnc3s2)cc1`, the activity, negative = inhibition in [1] was -29.8%. The Potency in assay [2] was more than 20.6 µM.
The corresponding values for `Clc1ccccc1CN(Cc1ccccc1)c1ncnc2nc[nH]c12` are -10.3% and more than 20.6 µM.
For the compound `CSc1ccc2c(c1)N(CC[C@H]1CCCCN1C)c1ccccc1S2`, the activity, negative = inhibition in assay [1] was -7.21%. The Potency is > 46 µM and > 20.6 µM in assay [2]; > 46 µM and > 20.6 µM in assay [3]; 12.6 µM (active) in assay [13]. Further, the Potency result in assay [11], in assay [12] and in assay [7] was “inactive” throughout. Besides, the compound was called inactive in assay [4], in assay [8], in [9] and in [10].
`CCOC(=O)N1CCN(c2ncnc3c2[nH]c2ccc(OC)cc23)CC1`: in [1], the activity, negative = inhibition was -22.9%. Also, the Potency in [2] is more than 20.6 µM.
The matching figures for `CCC(=O)Oc1ccc(/C(CC)=C(\CC)c2ccc(OC(=O)CC)cc2)cc1`: -21.2% and more than 20.6 µM.
The corresponding values for `COc1ccc(C(=O)CCN2CCCCCC2)cc1` are -28.1% and more than 20.6 µM.
The corresponding values for `CN1C2C=C3C(C#N)=C(N)C(C#N)(C#N)[C@@H](c4ccc(Cl)cc4)[C@@H]3C1CC2` (some centres undefined) are 5.5% and more than 20.6 µM.
`N#CC(C(=O)NC1CC1)c1nc2ccccc2nc1N1CCN(C/C=C/c2ccccc2)CC1` (centres undefined): the Potency in assay [2] is more than 20.6 µM.
For `O=c1c(O)c(-c2ccccc2)oc2cc(O)cc(O)c12`, the Potency was more than 46 µM in assay [2]; more than 46 µM in assay [3]; 3.16 µM (active) in [14]; 15.8 µM (active) in assay [15]; 20 µM (active) in [17]; 3.98 µM (active) in assay [18]. The Potency entry in assay [11], in [12] and in [16] was “inactive” throughout. Moreover, the compound was called inactive in assay [19].
